Several values for one entry are separate records, joined by “and”; a condition that tells them apart may be missing. Identical values can stand only once. Records with an inconclusive call do not appear. Some compounds were tested as several samples or in several runs, with calls that do not always agree. Activity calls are given as the source filed them. Calls follow the shape of the dose curve; as a rule, active = well fitted cell-killing curve with a large enough effect; inconclusive = small, poorly fitted or top-dose-only effect, or effect the other way; inactive = flat fitted curve, though single readings scatter.
Experiment: qHTS assay for cell viability of the p53RE-bla HCT-116 cell line (AID 743292); also: nearly all actives have a fitted effect of over 55% in size
Conditions: p53RE-bla HCT-116 viability, ATP luminescence, 16 h; series mostly up to 95 µM; activity change, negative = cytotoxicity: at the top concentration
Procedure, shortened: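 ATP-based luminescence, 16 h compound exposure at 37 C, p53RE-bla HCT-116 cells at 4,000/well.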
% is scaled to controls: 0 for no effect and ±100 for the full control effect; potency is read from the fitted curve at half-maximal effect.

| SMILES | activity change, negative = cytotoxicity | Potency |
| --- | --- | --- |
| Oc1ccc2cc(SSc3ccc4cc(O)ccc4c3)ccc2c1 | -16.7% (inactive) | – |
| Nc1ccc2cc3ccccc3cc2c1 | 1.63% (inactive) | – |
| CN(C)c1ccc(C2(c3ccc(N(C)C)cc3)OC(=O)c3cc(N(C)C)ccc32)cc1 | 1.35% (inactive) | – |
| Cc1cc(Nc2ccc(O)cc2)ccc1N | -22.8% (inactive) | – |
| CO[C@H]1/C=C/O[C@@]2(C)Oc3c(C)c(O)c4c(O)c(c5c(c4c3C2=O)NC2(CCN(CC(C)C)CC2)N=5)=NC(=O)/C(C)=C\C=C\[C@H](C)[C@H](O)[C@@H](C)[C@@H](O)[C@@H](C)[C@H](OC(C)=O)[C@@H]1C | -11.4% (inactive) | – |
| Cc1cc(O)c(C(C)(C)C)cc1Sc1cc(C(C)(C)C)c(O)cc1C | – | 28.2 µM (active) and 25.1 µM (active) |
| C=C(C)c1ccccc1 | -3.51% (inactive) | – |
| O=C1OC2(c3cc(Br)c(O)c(Br)c3Oc3c2cc(Br)c(O)c3Br)c2c(Cl)c(Cl)c(Cl)c(Cl)c21 | – | 39.8 µM (active) |
| c1cc(OCC2CO2)cc(OCC2CO2)c1 (configuration not stated) | -5.04% (inactive) | – |
| ClC1=C(Cl)C(Cl)(Cl)C(Cl)=C1Cl | – | 25.1 µM (active) and inactive |
| C=CC(=O)OCCOCCOC(=O)C=C | 25.7% (inactive) | – |
| C/C=C1\C(=O)C[C@H]2[C@@H]3CCC4=CC(=O)CC[C@]4(C)[C@H]3CC[C@]12C | -22.8% (inactive) | – |
| CNc1ccc(O)cc1 | – | 70.8 µM (active) |
| CC(=O)Nc1ccc(C(=O)CCl)cc1 | 12.1% (inactive) | – |
| CCC(C)Nc1ccc(NC(C)CC)cc1 (configuration not stated) | – | 35.5 µM (active) and 28.2 µM (active) |
| O=C=Nc1ccc(Cc2ccc(N=C=O)cc2)cc1 | – | inactive |
| c1ccc2c(c1)ccc1cc3c(ccc4ccccc43)cc12 | 5.81% (inactive) | – |
